{"source": "PubChem BioAssay AID588391", "about": "(Broad Institute, 2011)", "note": "About 180 (0.051%) of roughly 350,000 compounds were called active.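 The calls were made as follows: active = mean inhibition across replicates of 30% or more, whatever share of single replicates reach that level; inconclusive = mean inhibition below 30% while every single replicate reaches 30%; inactive = the rest.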 Many of the other results were omitted from the sample, so actives are more common in it than they were.", "data": [{"target": "Protein disulfide-isomerase (Homo sapiens) (UniProt P07237)", "sequence (P07237 whole entry, looked up)": "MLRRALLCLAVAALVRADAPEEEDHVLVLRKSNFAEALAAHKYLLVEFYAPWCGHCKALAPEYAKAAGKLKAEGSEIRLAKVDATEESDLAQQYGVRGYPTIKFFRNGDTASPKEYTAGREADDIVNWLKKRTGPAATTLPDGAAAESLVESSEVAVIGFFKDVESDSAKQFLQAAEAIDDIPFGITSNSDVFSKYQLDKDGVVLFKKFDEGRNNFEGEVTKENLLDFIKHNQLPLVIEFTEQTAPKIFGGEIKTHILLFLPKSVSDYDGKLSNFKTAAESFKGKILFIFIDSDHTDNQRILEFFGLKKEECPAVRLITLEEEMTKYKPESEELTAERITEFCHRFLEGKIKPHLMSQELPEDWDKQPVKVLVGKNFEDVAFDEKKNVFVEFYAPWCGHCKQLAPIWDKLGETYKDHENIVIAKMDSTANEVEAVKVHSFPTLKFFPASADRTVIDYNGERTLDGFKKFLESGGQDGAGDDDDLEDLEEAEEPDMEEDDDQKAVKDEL", "assay": "inhibitors of human PDI, primary screen, biochemical, turbidity, single point, plate reader (AID 588391);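 also: absorbance from insulin aggregation driven by PDI reduction with DTT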", "conditions": "PDI insulin aggregation turbidity, A650, 90 min; at 10 µM; active compounds read high", "values": [{"molecule": "O=C(NCc1cccc(C(F)(F)F)c1)c1ccc2sc(COCCO)nc2c1", "inhibition": "-1.75% (inactive)"}, {"molecule": "CC1(Oc2ccc(Cl)cc2)CCN(Cc2csc3ccccc23)C1", "note": "(stereo unspecified)", "inhibition": "-0.538% (inactive)"}, {"molecule": "CN(C)c1ccc(/C=C/C(=O)c2ccc(O)cc2)cc1[N+](=O)[O-]", "inhibition": "62.9% (active)"}, {"molecule": "OC(c1ccc(F)cc1)c1ncc(-c2cccc(C(F)(F)F)c2)[nH]1", "note": "(stereo unspecified)", "inhibition": "-1.07% (inactive)"}, {"molecule": "CCOc1ccc(Cl)cc1-c1cc(C(=O)NCc2cccs2)[nH]n1", "inhibition": "5.86% (inactive)"}, {"molecule": "COCCNc1ncnc2c1ncn2[C@H]1CN(Cc2ccc(OC)cc2)C[C@@H](CO)O1", "inhibition": "-0.829% (inactive)"}, {"molecule": "O=C(CSc1nc2cccc(F)c2c(=O)n1-c1ccccc1)Nc1ccc2c(c1)CCC2", "inhibition": "-4.77% (inactive)"}, {"molecule": "Cc1cc(C)n2nc(CNS(=O)(=O)c3c(F)c(F)c(F)c(F)c3F)nc2n1", "inhibition": "127% (active)"}, {"molecule": "Cc1cccc(CNC(=O)c2sc(=O)n(Cc3ccccc3C)c2C)c1", "inhibition": "-13.7% (inactive)"}, {"molecule": "CC1(C(=O)NS(=O)(=O)c2cccc(F)c2)CCN1C(=O)Cc1cc(F)ccc1F", "note": "(stereo unspecified)", "inhibition": "9.62% (inactive)"}, {"molecule": "NC(c1csc(NC(=O)Nc2cccc(C(F)(F)F)c2)n1)C1CCCCC1", "note": "(stereo unspecified)", "inhibition": "0.691% (inactive)"}, {"molecule": "OC[C@@H]1CN(Cc2ccncc2)C[C@H](n2cnc3c(N4CCN(c5ccccc5)CC4)ncnc32)O1", "inhibition": "-1.41% (inactive)"}, {"molecule": "CCNC(=S)Nc1ccc2c(c1)c(=O)n(C)n2Cc1ccc(Cl)cc1", "inhibition": "7.91% (inactive)"}, {"molecule": "COc1cc(F)ccc1-c1cc(C(=O)NCC2CCCCC2)[nH]n1", "inhibition": "25% (inactive)"}, {"molecule": "CCNC(=O)C1CCCN(C(=O)c2ccc(OC)cc2OC)CC1", "note": "(stereo unspecified)", "inhibition": "-2.37% (inactive)"}, {"molecule": "COc1ccc2[nH]c3c(C)c4cc[n+](C)cc4c(C)c3c2c1", "inhibition": "46.3% (active)"}, {"molecule": "CCOC(=O)C1CCN(Cc2c(C(=O)N3CCOCC3)nc3c(C)cccn23)CC1", "inhibition": "-7.14% (inactive)"}, {"molecule": "COc1ccc(Cl)cc1-c1cc(C(=O)Nc2cc(OC)c(OC)c(OC)c2)[nH]n1", "inhibition": "-0.731% (inactive)"}, {"molecule": "CCCOc1ccc(F)cc1-c1cc(C(=O)Nc2ccc(F)cc2)[nH]n1", "inhibition": "5.38% (inactive)"}, {"molecule": "OCCN1CCN(c2ncnc3c2ncn3[C@H]2CN(Cc3ccco3)C[C@@H](CO)O2)CC1", "inhibition": "-4.02% (inactive)"}, {"molecule": "CC(C)Oc1cc(F)ccc1-c1cc(C(=O)Nc2ccc(F)cc2)[nH]n1", "inhibition": "10.8% (inactive)"}, {"molecule": "CCCNC(=O)C1(C)CCCN(Cc2c(C)nn(-c3ccccc3)c2C)C1", "note": "(stereo unspecified)", "inhibition": "1.08% (inactive)"}, {"molecule": "Cc1ccc(Cn2c(C)c(C(=O)NCc3ccccc3C(F)(F)F)sc2=O)cc1", "inhibition": "-2.82% (inactive)"}, {"molecule": "COc1cc(NC(=O)c2cc(-c3ccc(F)cc3OC(C)C)n[nH]2)cc(OC)c1OC", "inhibition": "-4.94% (inactive)"}, {"molecule": "CC(=O)Nc1cc(-c2ccccc2F)cn2c(-c3cccc(C(F)(F)F)c3)cnc12", "inhibition": "0.488% (inactive)"}, {"molecule": "CC1(C(=O)NS(=O)(=O)c2ccc3ccccc3c2)CCN1C(=O)C1(c2ccc(Cl)cc2)CCC1", "note": "(stereo unspecified)", "inhibition": "8.48% (inactive)"}, {"molecule": "CN1CCN(C(=O)c2ccc(-c3cc4nc(NCc5cccnc5)n(C)c(=O)c4s3)cc2)CC1", "inhibition": "16.2% (inactive)"}, {"molecule": "CC(=O)Nc1ccc(C=CC(=O)c2ccc([N+](=O)[O-])cc2)cc1", "inhibition": "-14.3% (inactive)"}, {"molecule": "CCOC(=O)c1c(NC(C)=O)sc2c(O)c(Br)ccc12", "inhibition": "3.13% (inactive)"}, {"molecule": "COc1ccc(C(C)(O)c2nc(-c3cc(F)cc(F)c3)cs2)cc1", "note": "(stereo unspecified)", "inhibition": "-18.6% (inactive)"}, {"molecule": "Cc1cc(O)ccc1-c1cc(C(=O)NCc2cc(C(F)(F)F)cc(C(F)(F)F)c2)[nH]n1", "inhibition": "-11.3% (inactive)"}, {"molecule": "CC1(Cc2cccc(C#N)c2)C(=O)Nc2ccc(-c3cccc(C(F)(F)F)c3)cc21", "note": "(stereo unspecified)", "inhibition": "10.6% (inactive)"}, {"molecule": "CC(C)Nc1nc(NCCOc2ccccc2Cl)c2sccc2n1", "inhibition": "0.492% (inactive)"}, {"molecule": "O=C(CCc1ccc(O)cc1)NN=Cc1cc(Br)ccc1O", "inhibition": "44.5% (active)"}, {"molecule": "COc1cccc(CNc2nc(NCc3ccccc3OC)nc3ccsc23)c1", "inhibition": "-20.9% (inactive)"}, {"molecule": "CC(=O)Nc1cccc(-c2cc3nc(NCc4cccnc4)n(C)c(=O)c3s2)c1", "inhibition": "-1.23% (inactive)"}, {"molecule": "COc1ccc(NC(=O)C2(C)Cc3c(-c4cccc(NC(C)=O)c4)ccnc3O2)cc1OC", "note": "(stereo unspecified)", "inhibition": "-9.6% (inactive)"}, {"molecule": "OC(c1ccc(Cl)cc1)c1ncc(-c2ccc(Cl)cc2)[nH]1", "note": "(stereo unspecified)", "inhibition": "-6.36% (inactive)"}, {"molecule": "Cc1nc(C(F)(F)F)ccc1C(=O)N1CCC1(C)C(=O)NS(=O)(=O)c1ccccc1", "note": "(stereo unspecified)", "inhibition": "-40% (inactive)"}, {"molecule": "Cc1ccccc1-c1csc(C(O)c2cccc(Cl)c2)n1", "note": "(stereo unspecified)", "inhibition": "4.37% (inactive)"}, {"molecule": "Cn1c(Nc2ccc(F)cc2)nc2cc(-c3ccsc3)sc2c1=O", "inhibition": "-4.93% (inactive)"}, {"molecule": "CC(=O)Nc1cccc(-c2cc(NC(C)=O)c3ncc(-c4ccccc4)n3c2)c1", "inhibition": "0.99% (inactive)"}, {"molecule": "CCCC(=O)N1CCC1(C)C(=O)NS(=O)(=O)c1ccc(Cl)cc1", "note": "(stereo unspecified)", "inhibition": "9.48% (inactive)"}, {"molecule": "Cc1ccc(-c2cnc(C(O)c3cc(Cl)cc(Cl)c3)[nH]2)cc1", "note": "(stereo unspecified)", "inhibition": "-2.73% (inactive)"}, {"molecule": "CCOC(=O)c1c(-c2ccccc2)oc2cc(Br)c(O)cc12", "inhibition": "36.3% (active)"}, {"molecule": "CCc1nc2c(OCCC3CCCCC3)cccn2c1N(C)C(=O)c1ccco1", "inhibition": "4.27% (inactive)"}, {"molecule": "CCOC(=O)C1CCCN(C(=O)c2ccc(N(C)C)cc2)CC1", "note": "(stereo unspecified)", "inhibition": "-4.95% (inactive)"}, {"molecule": "OC(c1ccccc1)c1nc(-c2cnc3ccccc3c2)cs1", "note": "(stereo unspecified)", "inhibition": "4.04% (inactive)"}, {"molecule": "CCOC(=O)c1ccc(-c2ccc3ncnc(N(C)Cc4sccc4C)c3c2)o1", "inhibition": "-3.79% (inactive)"}, {"molecule": "CCOC(=O)c1c(-c2ccccc2)oc2ccc(OCC(=O)NN)cc12", "inhibition": "-2.38% (inactive)"}, {"molecule": "CCCNC(=O)C1(C)CCN(Cc2csc(-c3ccc(Cl)cc3)n2)C1", "note": "(stereo unspecified)", "inhibition": "14.3% (inactive)"}, {"molecule": "O=C(CCC(=O)N/N=C/c1ccc(Br)o1)N/N=C/c1ccc(Br)o1", "inhibition": "-7.35% (inactive)"}, {"molecule": "CC1(C(=O)NCc2ccc(F)c(F)c2)Cc2c(-c3ccc4c(c3)OCO4)ccnc2O1", "note": "(stereo unspecified)", "inhibition": "5.69% (inactive)"}, {"molecule": "O=C(NCCO)c1cccc(-c2cccc3nccn23)c1", "inhibition": "-96.6% (inactive)"}, {"molecule": "O=C(NC(c1ccc(-c2ccccc2)cc1)c1cnccn1)C1CCN(CCOc2ccc(Cl)cc2Cl)CC1", "note": "(stereo unspecified)", "inhibition": "4.84% (inactive)"}, {"molecule": "CC(C)c1cccc(-c2csc(C(O)c3ccccc3)n2)c1", "note": "(stereo unspecified)", "inhibition": "4.52% (inactive)"}, {"molecule": "CCCNC(=O)C1(C)CCCN(C(=O)c2oc3ccccc3c2C)C1", "note": "(stereo unspecified)", "inhibition": "10.4% (inactive)"}, {"molecule": "Cc1ccc(NS(=O)(=O)c2cc3c(cc2Br)NC(=O)CO3)cc1C", "inhibition": "-4.51% (inactive)"}, {"molecule": "CC(=O)c1cccc(-c2cnc3c(NC=O)cc(-c4ccccc4Oc4ccccc4)cn23)c1", "inhibition": "-15.6% (inactive)"}, {"molecule": "Cc1cc(C)n2nc(SCC(N)=O)nc2n1", "inhibition": "-1.27% (inactive)"}, {"molecule": "CCC(=O)N1CCC(C)(C(=O)Nc2cc(OC)c(OC)c(OC)c2)C1", "note": "(stereo unspecified)", "inhibition": "-1.21% (inactive)"}, {"molecule": "Cc1cccc(C)c1Cn1c(C)c(C(=O)NCc2cccc(Cl)c2)sc1=O", "inhibition": "12.4% (inactive)"}, {"molecule": "CC1(C(=O)NS(=O)(=O)c2cccc(F)c2)CCN1C(=O)c1cccc2ccccc12", "note": "(stereo unspecified)", "inhibition": "-12.2% (inactive)"}, {"molecule": "CCc1nc2ccc(C(=O)NCc3ccc(OC)cc3)cn2c1N(CC)Cc1cccc(Br)c1", "inhibition": "19.2% (inactive)"}, {"molecule": "COc1cccc(NC(=O)C2(C)CCN2Cc2ccccc2Cl)c1", "note": "(stereo unspecified)", "inhibition": "2.3% (inactive)"}, {"molecule": "CCOC(=O)c1c(-c2ccccc2)oc2cc(Br)c(O)c(C=O)c12", "inhibition": "6.15% (inactive)"}]}]}
